From PubChem BioAssay
A selection: hits, their analogues and other compounds. The true share with any hit is near 17%.
HepG2 tox: counter-screen for TGF-b inhibitors: cytotoxicity in HepG2 cells | HepG2 CAGA-GFP viability, ATP luminescence, 18 h | Potency, µM (titrated, usually from 46.1 µM), without a hit: top-dose activity change, negative = cytotoxicity, usual class: cytotoxic | actives 0.76% (n = 410,000) | AID 588856
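HepG2 CAGA-GFP cells (1000/well, DMEM with 1% FBS) received compound, then TGF-beta at 500 pg/mL final, and were incubated 18 hours at 37 degrees C. Viability was read by CellTiter-Glo luminescence. Media-only wells were set as complete cell-killing and DMSO as no toxicity.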
TDP1 cell CPT: DT40-hTDP1 cell growth loss with CPT | chicken DT40 Tdp1-/-;hTDP1 cells + 20 nM CPT, ATP luminescence, 48 h | Potency, µM (highest dose often 46.2 µM), for the others: at the top dose activity change, negative = growth inhibition, usual class: inhibitors | actives 12% (n = 420,000) | AID 686979; further: on the % scale 0 is the no-effect control and ±100 the full control effect; nearly all actives have a fitted effect of over 55% in size
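Cell growth measured by CellTiter-Glo luminescence after a minimum 48 h, 37 C compound exposure with 20 nM CPT in Tdp1-knockout DT40 cells stably expressing hTDP1, seeded 400/well; qHTS titration format.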
S2 tox: viability counter-screen for ATXN expression inhibitors; Potency, µM (top dose mostly 56.7 µM), hits mostly cytotoxic; actives 0.49% (n = 400,000); S2 cells (HEK-293 line with an ATXN2-luciferase reporter) viability, CellTiter-Fluor protease fluorescence, 24 h; AID 651635; further: nearly all actives have a fitted effect of over 40% in size
DT40 TDP1 no CPT: qHTS for Inhibitors of human tyrosyl-DNA phosphodiesterase 1 (TDP1): qHTS in cells in absence of CPT; DT40 Tdp1-/- hTDP1 cells, no CPT, ATP luminescence, 48 h; Potency, µM (top dose mostly 46.2 µM), without a hit: at the top dose activity change, negative = growth inhibition, most hits filed as inhibitors; actives 15% (n = 420,000); AID 686978, 2013; further: on the % scale 0 is the no-effect control and ±100 the full control effect; nearly all actives have a fitted effect of over 55% in size
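DT40 Tdp1-/-;hTDP1 cells, no CPT (DMSO vehicle only), 400 cells/well; compounds pin-transferred; ≥48 hr, 37 °C; CellTiter-Glo 30 min RT dark, luminescence read.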
TGFb inhibitor: blocks TGF-b signaling; HepG2 CAGA-GFP TGF-b/SMAD3 reporter, GFP fluorescence, 18 h; TGF-beta stimulated, 500 pg/mL final; Potency, µM (top dose mostly 46.1 µM), without a hit: at the top dose activity, negative = inhibition, hits mostly inhibitors; actives 1.2% (n = 410,000); AID 588855; further: on the % scale 0 is the no-effect control and ±100 the full control effect; nearly all actives have a fitted effect of over 65% in size
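Inhibition of TGF-beta-driven CAGA-GFP reporter expression in HEPG2 cells is measured by cellular GFP fluorescence after 18 h stimulation with 500 pg/mL recombinant TGF-beta in 1% FBS medium at 37 degrees C.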
ATXN2 expr inh: ATXN2 expression inhibition. HEK-293 ATXN2-luciferase reporter, luminescence, 24 h. Potency, µM (top dose mostly 57 µM), for the others: at the highest dose activity change, negative = inhibition, hits mostly inhibitors. actives 0.72% (n = 360,000); further: on the % scale 0 is the no-effect control and ±100 the full control effect; nearly all actives have a fitted effect of over 55% in size
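qHTS (up to 57 uM final) was run with 24 h compound exposure of reporter cells at 37 °C. Each well was multiplexed: SteadyGlo luminescence measured ATXN2-luciferase expression after a fluorogenic Gly-Phe-AFC viability readout (25 uM final).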
Numbers without * were called inactive; i = inactive; ? = inconclusive; . = not tested or not shown; [ ] = another dose, or the depositor's remark. The call rests on the fitted dose curve; in most records, active means well fitted curve in the direction sought with a large enough effect; inconclusive means small, poorly fitted or top-dose-only effect, or another doubt; inactive means no such curve, though single readings can be large; an effect the other way counts as inactive or inconclusive. Potency means the concentration at half of the fitted maximal effect.

SMILES	HepG2 tox	TDP1 cell CPT	S2 tox	DT40 TDP1 no CPT	TGFb inhibitor	ATXN2 expr inh
O=C(c1ccc(CNS(=O)(=O)c2cccc(Cl)c2)cc1)N1CCCC1	-3%	2%	i	-27%	3%	5%
Cc1ccn2c(Nc3c(C)cccc3C)c(-c3ccc(Cl)s3)nc2c1	-23%	13µM*	?	18µM*	?	-16%
COC1=CC(=O)C(C2CC(=O)c3c(O)cc(O)cc3O2)=CC1=O (stereo unspecified)	6%	3.7µM*	.	2.6µM*	2%	?
O=C(NCc1ccc(F)cc1)N1[C@H]2CC[C@@H]1C=C(c1ccc(F)cc1OCc1ccccc1)C2	-9%	?	?	7.3µM*	0%	1%
Cc1c(C(=O)Nc2cccc(C(F)(F)F)c2)oc2ccc(S(=O)(=O)N3CCC4(CC3)OCCO4)cc12	3%	15µM*	.	9.2µM*	0%	.
O=C(CSC1CS(=O)(=O)c2cc([N+](=O)[O-])ccc21)NNC(=O)c1ccc(Cl)cc1 (stereo unspecified)	-67%	5.2µM*	i	2.3µM*	13µM*	-25%
O=C1C2CC=CCC2C(=O)N1c1ccc(Cc2ccncc2)cc1 (stereo unspecified)	3%	18µM*	i	11µM*	-27%	-8%
COc1cc(C)cc(C(=O)C=Cc2ccccc2)c1O	-55%	?	i	?	?	-3%
COc1ccc(OC)c(C(=O)CSc2ncc3c(n2)-c2ccccc2N(Cc2ccccc2C)S3(=O)=O)c1	-1%	18µM*	i	?	4%	7%
O=C1[C@@H](Oc2ccccc2)[C@@H](c2ccccc2)N1c1ccccc1	-2%	-19%	i	-27%	7%	-9%
Cc1nn(Cc2c(F)cccc2Cl)c(=O)c2ccccc12	-8%	1%	i	?	6%	3%
N#CC(C(=O)OC1CCCCC1)c1nc2ccccc2nc1N1CCOCC1 (stereo unspecified)	-2%	?	i	?	-8%	37%
CCOC(=O)/C=C/C(=O)Nc1nccs1	-23%	7.3µM*	i	3.7µM*	0%	4%
CC(=O)N1CCc2cc(S(=O)(=O)CCC(=O)NCc3ccc(Cl)cc3)ccc21	-10%	?	i	21µM*	-8%	-17%
COc1ccc2[nH]c(=O)c(CN(Cc3cccs3)S(=O)(=O)c3cccc4nsnc34)cc2c1	1%	-112%	?	10µM*	-8%	?
Cc1ccc2nc(CSc3nnc(NC(=O)C(C)C)s3)cc(=O)n2c1	20%	?	.	?	8%	.
COCCCn1c(-c2ccco2)nc2ccccc2c1=O	-24%	-19%	i	-29%	-9%	-9%
COc1nc(C#N)nc(N2CCCCC2)n1	-26%	?	.	20µM*	-23%	.
COc1cc(O)c2c(c1)OC(c1ccc(O)cc1)CC2=O (stereo unspecified)	-14%	?	i	16µM*	?	8%
COc1ccc(-c2nc3cc(C)ccn3c2NC(=O)c2cccc(F)c2)cc1	-11%	?	?	?	-5%	8%
CCNC(=O)CC1C(=O)N(c2ccc(F)cc2)C(=S)N1CCc1ccncc1 (stereo unspecified)	2%	-9%	i	3%	-4%	9%
O=c1[nH][nH]c2c1[C@H](c1ccccc1)O[C@H](C1CCCCC1)C2	.	-28%	?	-29%	.	-2%
CN(C)c1ccc(C(=O)N2CCN(c3cc(C(F)(F)F)nc4ccccc34)CC2)cc1	1%	?	?	?	0%	?
CCn1cc(C=O)c2cc(S(=O)(=O)N3CCOCC3)ccc21	-20%	3%	i	-1%	-1%	-9%
O=C(c1ccc(N2CCOCC2)c([N+](=O)[O-])c1)N1CCN(c2ccccc2)CC1	-18%	?	i	?	-29%	-2%
SMILES	HepG2 tox	TDP1 cell CPT	S2 tox	DT40 TDP1 no CPT	TGFb inhibitor	ATXN2 expr inh
Cc1cccc(NS(=O)(=O)c2ccc3c(c2)C(C)(C)C(=O)N3C)c1	-24%	?	.	-29%	-25%	.
O=C(C[N+]12CN3CN(CN(C3)C1)C2)c1ccc(I)cc1	-38%	?	.	?	-25%	.
CC(C)N(Cc1ccccc1)S(=O)(=O)c1cccs1	9%	-27%	i	26µM*	-4%	.
CCOC(=O)c1c(-c2ccc(F)cc2)csc1NC(=O)CCN1CCOCC1	1%	?	?	21µM*	-2%	4%
CCn1c(-c2ccccc2F)nc2cc(NC(C)=O)cc(C(=O)N(C)Cc3cn(C)nc3C)c21	.	24%[9.04 µM]	i	-14%	.	.
O=C(NCCc1ccccc1)c1ccco1	-2%	5%	?	1%	6%	20%
CCCCn1c(N)c(N(CCOC)C(=O)CCNC(=O)c2ccc(Cl)cc2)c(=O)[nH]c1=O	7%	-3%	i	-10%	12%	-19%
CCc1ccc(O)c(N=Cc2ccccc2O)c1	-43%	?	i	-15%	-23%	23%
Cc1ccc(C)c(CSc2nc(-c3ccccc3F)nc3c2Cc2c(CO)cnc(C)c2O3)c1	-2%	-12%	i	-14%	-4%	9%
CCOc1cc(-c2ccc(OC(=O)c3ccccc3)c(OC)c2)cc(=O)c2c(C)oc(C)c12	-6%	6.5µM*	.	5.8µM*	3%	.
O=C(CSc1nc2ccccc2o1)N/N=C/c1ccc(O)c(O)c1	-30%	18µM*	i	21µM*	?	.
Cn1c(=O)n(CC(=O)O)c(=O)c2c1nc1n2CCCN1c1ccc(Cl)cc1	-14%	-10%	i	2%	3%	-1%
COC(=O)CN1C(=O)C(C)(C)c2cc(S(=O)(=O)Nc3ccc(Br)cc3F)ccc21	-21%	-6%	.	-10%	-5%	.
Cc1ccc(-n2c(=O)c3c4c(sc3n(CC(=O)c3ccc(Cl)cc3)c2=O)CCC4)cc1C	-42%	-6%	i	-13%	-27%	7%
CCCCCCCCN1C(=O)[C@H](CC(=O)N2CCN(C(=O)c3ccco3)CC2)C[C@@]2(C(=O)OC)CC(C)(C)CC=C12	.	12µM*	.	15µM*	.	.
CN(C)c1nc(C#N)nc(N2CCOCC2)n1	-5%	?	i	?	-5%	-24%
COC(=O)[C@H](CO)NS(=O)(=O)c1ccc(C)cc1	8%	10%	i	-10%	1%	8%
CCCn1c2c(c(=N)c3c1CCC3)CCCC2	-17%	9.2µM*	i	5.2µM*	-25%	-17%
COc1ccc(CCNC(=S)Nc2cc(C)cc(C)c2)cc1	-34%	?	i	23µM*	11%	-2%
CC(=O)c1cccc(NS(=O)(=O)c2ccc3[nH]c4c(c3c2)CCCCC4)c1	-90%	21µM*	?	16µM*	?	?
